Results from the supplement of paper PMC10338343.
± gives the standard deviation.

test system: MILI (PIWIL2) piRISC loaded with L1MC piRNA (26 nt); test: pre-steady-state target cleavage rate (min^-1); guide: L1MC piRNA 5'p-UAACUAAAUACUAUGCAAGCUGUAGG; MIWI and MILI are mouse PIWI proteins and EfPiwi is from a freshwater sponge; tags in brackets are library labels; higher = faster piRNA-guided slicing of the target; details: auxiliary factor: 500 nM mouse GTSF1
Outline: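 Active affinity-purified piRISC (1 nM) loaded with one synthetic guide was mixed with a transcribed, DNA-blocked target RNA library (0.1 nM), with or without 500 nM GTSF1 partner protein, in HEPES–potassium acetate buffer at 33 °C for 0–8 or 0–960 min. Uncleaved targets were sequenced, normalised to depth and to weakly complementary targets, and pooled across three trials, with k3 capped at 0.0001 min^-1. The pre-steady-state cleavage rate was determined with a burst-and-steady-state fit.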

| Sequence | pre-steady-state target cleavage rate |
| --- | --- |
| UCCUGGAUGUCCAUGCAUAGUAUUAAGUUA | 0.0665 ± 0.018 |
| UCCUGGUAGUCCUUGCAUAGUAUUUACAAA | 0.00835 ± 0.0045 |
| UCCUGGAUCAGCUUGCAUAGUAAAAACAAA | 0.027 ± 0.0099 |
| UCCUGGAUGUCGUAGCAUAGUAUUUAGUAA | 0.0538 ± 0.01 |
| UCCUCCUACAGCUUGCAUUCUAUUUAGUUA | 0.0458 ± 0.0096 |
| UCCUGGAUGUCGUUGCUUAGUAUUUAGAUA | 0.0162 ± 0.0057 |
| UCCUGGUACAGCAAGCAUAGUAUUUAGAAA | 0.104 ± 0.031 |
| UCCUGGAACAGCUUGCAUAGUUUUAAGUUA | 0.0465 ± 0.009 |
| UCCUGGAUGUCGAUGCUUAGUAUUUUGUUA | 0.0154 ± 0.0056 |
| UCCUGGAUCACCUUCCAUAGUAUUUAGUUA | 0.0405 ± 0.012 |
| UCCUGGAUGUCCUUGCAUAGAAUAUAGUUA | 0.00487 ± 0.0038 |
| UCCUGGAUGUGCUUGCAUAGUAUUUAGUGA | 0.11 ± 0.017 |
| UCCUGGAUGUCCUUGCAUAGUUUAUAGUUA | 0.0111 ± 0.006 |
| UCCUGGAUGUCGAAGCAUAGUAUUUAGUAUA | 0.0394 ± 0.0091 |
| UCCUGGAUGAGCUUGCAUAGUAUAUAGAUA | 0.019 ± 0.0076 |
| UCCUGCUACAGCUUGCAUAGUUAUUACAAA | 0.00534 ± 0.0038 |
| UCCUGGAUGAGCUUGCAAAGUAUUUACAAA | 0.00757 ± 0.0048 |
| UCCUGGUACAGCAAGCAUAGUAUUUACAAA | 0.0528 ± 0.019 |
| UCCUGGAUGUCGAUGCAUAGUAUUUUGUUA | 0.0682 ± 0.016 |
| UCCUGGAUGUCGUUGCCAUAGUAUUUAGUUA | 0.00586 ± 0.0034 |

| Sequence | pre-steady-state target cleavage rate |
| --- | --- |
| UCCUGGAUCACGAUGCAUAGUAUUUUCAAA | 0.0499 ± 0.012 |
| UCCUGGAUGUCGAACCAUAGAAAUUAGUUA | < 0.0001 |
| UCCUGCUUGUGCUUGCAUAGUAUUUACAAA | 0.0112 ± 0.0055 |
| UCCUGGAUGUCCUAGCAUAGUAUUUAGUAA | 0.143 ± 0.031 |
| UCCUCCUACAGCUUGCAAUCUAUUUAGUAA | 0.0401 ± 0.0094 |
| UCCUGGUACAGCUUGCAGUAGUAUUUAGUUA | 0.00495 ± 0.0037 |
| UCCUGGAUGUGCUUCGUUAGUAUUUAGAAA | < 0.0001 |
| UCCUGGAACAGCUUGCAUAGUAUUUAUUUA | 0.113 ± 0.026 |
| UCCUGGUACAGCUUGCAUUCUAUUUAGUUA | 0.0335 ± 0.018 |
| UCCUGGAACAGCUUGCAUAGUAUUAUCUAA | 0.0368 ± 0.012 |
| UCCUGGAACAGCAAGCAUAGUAUUUAGAAA | 0.162 ± 0.025 |
| UCCUGGAUGUGCUUGCAUAGUAUUUCAGUUA | 0.0278 ± 0.01 |
| UCCUGGAUGUGCUUGGAUACUAUUUAGUUA | 0.0156 ± 0.0061 |
| UCCUGGAUGUCCUUGCAUAGUUUUUAGUAA | 0.013 ± 0.0043 |
| UCCUGGAUGAGCAUGCAUAGUAUUUAGAAA | 0.121 ± 0.025 |
| UCCUGGAACAGCUACGAUAGUAUUUAGAAA | 0.0308 ± 0.011 |
| UCCUGGAUCAGCUUGCAUACUAUUUUCAAA | 0.00818 ± 0.004 |
| UCCUGGAUGUGGUUGCAUAGUAUUUAGAAA | 0.0521 ± 0.022 |
| UCCUGGAUGUCGAUGCAUAGUAUUUAUUA | 0.00695 ± 0.0047 |
